TRPM1 prom inh: reduces MITF-dependent TRPM1 promoter luciferase signal; SK-MEL-5 TRPM1 promoter luciferase, 24 h; inhibition, % at 12.5 µM; 330,000 compounds, 0.83% hits; AID 488899;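 active = mean inhibition across replicates of 60% or more, whatever share of single replicates reaches that level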
HIF-2a block: HIF-2a inhibition; 786-0 RCC cells HIF-2a reporter, luciferase luminescence, overnight; inhibition, % at 18.8 µM; 360,000 compounds, 0.72% hits;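 active = inhibition of the luminescence signal of 40% or more relative to plate controls, in a single-dose primary screen at 18.75 µM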
KKLEB cytotox: reduces viability of KKLEB cystic fibrosis airway cells | AID 602141 | 360,000 compounds, 0.36% hits | KKLEB CF airway cells viability, ATPlite luminescence, overnight; stronger effect = lower value; cells stimulated with P. aeruginosa culture filtrate | activity change (cytotoxicity), % at 5 µM;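 active = corrected activity change at or below -50% at 5 µM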
Peg3 promoter: Peg3 promoter activity inhibition; AID 588405; HeLa PEG-Prom luciferase reporter, luminescence, overnight; 360,000 compounds, 1.7% hits; inhibition, % at 20 µM;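 active = inhibition of at least 50% at 20 µM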
Shn3 3UTR inh: reduces Shn3 3'UTR luciferase signal in osteoblasts. 360,000 compounds, 0.52% hits. inhibition, % at 12.5 µM. Clone20 osteoblast Shn3 3'UTR firefly luciferase, 24 h;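 active = mean inhibition of at least 75% with every replicate also reaching 75%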;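 note: 0% = median of neutral control wells and 100% = pilot-screen positive control compound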
CF NFkB inh: cystic fibrosis NF-kB activation inhibition; KKLEB NF-kB-GFP reporter, PAF-induced, GFP fluorescence overnight; inhibition, % at 5 µM; 360,000 compounds, 0.86% hits;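 active = at least 50% inhibition at 5 µM, scaled per plate between neutral and stimulator controls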;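 note: PAF is a Pseudomonas aeruginosa culture filtrate used as stimulus; plate controls were PAF-stimulated DMSO wells for no effect and unstimulated DMSO wells for full effect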
Active calls of the source: *; nt = no result shown; ! = not confirmed by another sample. This is a sample that favours compounds with a hit; in the whole collection about 2.8% have one here.

SMILES | TRPM1 prom inh | HIF-2a block | KKLEB cytotox | Peg3 promoter | Shn3 3UTR inh | CF NFkB inh
COc1cc(Cl)c(NC2=CC(=O)C(=O)c3ccccc32)c(OC)c1 | 96* | 37 | -44 | 16 | 19 | 83*
COCCn1c(=NC(=O)c2ccc(S(=O)(=O)N3CCc4ccccc4C3)cc2)sc2cc(OC)ccc21 | 11 | 10 | -69* | 12 | 2 | 55*
CC(=O)Nc1ccc(S(=O)(=O)Nc2ccccc2C(=O)N2CCCCC2)cc1 | 6 | 20 | 4 | 12 | -11 | -12
CCc1ccc(C2=NN(c3ccc(S(N)(=O)=O)cc3)C(c3ccc(F)cc3)C2)cc1 (stereo not drawn) | -2 | -22 | -9 | 67* | 6 | -2
C[C@H]1CCCCO[C@@H](CN(C)C(=O)NC2CCCCC2)[C@@H](C)CN([C@@H](C)CO)C(=O)c2cc(NC(=O)Cc3ccccc3)ccc2O1 | nt | -4 | -2 | 18 | 14 | 29
Cc1ccc(NC2=CC(=O)C(=O)c3ccccc32)c(C)c1 | nt | -37 | -4 | 42 | 37 | 77*
Cc1cc(C=C2C(=O)c3ccccc3C2=O)c(C)n1-c1ccc(C(=O)O)cc1 | 1 | 7 | -14 | 11 | -6 | 0
O=C(Nc1ccccc1)C1=C[C@@H](c2coc3ccccc3c2=O)C[C@@H](OCCCCO)O1 | 6 | 2 | -6 | 3 | -7 | 20
O=C1Nc2ccc(Br)cc2/C1=C/C(=O)c1ccccc1 | 75* | 23 | 9 | 98* | 65 | 18
COc1ccc(OC)c(N/C=C/C(=O)c2ccccc2)c1 | 53 | 63* | -88* | 73* | 34 | -17
CC1CCN(CCCNC(=O)c2cc3c(Cl)nc4ccccc4c3s2)CC1 | 37 | 25 | -18 | 53* | -1 | -39
COc1ccc(N(C)S(=O)(=O)c2cccc(C(=O)NC3CCCC(C)C3C)c2)cc1 (stereo not drawn) | 16 | 9 | -3 | 9 | 17 | 7
COc1ccc(-[n+]2c(C)cc(/C=C3\Sc4ccccc4N3C)cc2C)cc1 | 101* | 53* | -31 | 115* | 88* | -82
O=C(O)Cc1sc(Nc2ccc(Cl)cc2)nc1-c1cccs1 | 81* | nt | nt | nt | nt | nt
COc1ccc(Oc2cn[nH]c2-c2ccc(O)cc2O)cc1 | 12 | -7 | -3 | 16 | 13 | 14
Cc1ccccc1OCc1ccc(C(=O)N2CC(C)OC(C)C2)o1 (stereo not drawn) | 16 | 12 | -4 | 12 | 16 | 4
CC(C)c1ccc(-c2nnn(CCC(=O)O)n2)cc1 | 87* | 89* | 3 | 31 | 36 | -10
O=C(CC1CC2CCC1C2)N1CCN(S(=O)(=O)c2ccc(F)cc2)CC1 (stereo not drawn) | nt | 8 | 10 | 13 | -1 | 16
O=C(NC(=S)Nc1nc2ccccc2s1)c1cccs1 | -54 | -232 | -56* | -225 | -49 | -12
C=Cc1ncc(OC)c2c1[nH]c1ccccc12 | 82* | 31 | -54* | 81* | 12 | 5
CN(C)CCNc1ncnc2oc(-c3ccccc3)c(-c3ccccc3)c12 | -12 | 4 | -21 | 71* | 10 | 27
COc1ccc(S(=O)(=O)N2CCN(CC(=O)Nc3sccc3C(N)=O)CC2)cc1OC | 0 | 3 | 9 | 2 | 8 | -26
CC1CCC(NC(=O)COC(=O)c2ccco2)CC1 (stereo not drawn) | -4 | -2 | 3 | -22 | -7 | -14
Nc1nc(-c2cccs2)c(CC(=O)O)s1 | -2 | 10 | 4 | 21 | -11 | 1
CCCc1ccccc1OCCNC(=O)c1cc(=O)n(C)c(=O)n1C | -12 | 13 | 1 | 11 | 20 | -18
CCn1c(C)nc2cc(-c3nnc(-c4c(-c5ccccc5)noc4C)o3)ccc21 | 0 | -10 | 7 | 30 | 86* | 2
Nc1ccc(C(=O)N/N=C/c2sc(N3CCOCC3)nc2-c2ccccc2)cc1 | -8 | 3 | 7 | -5 | -16 | -22
CCOC(=O)c1c(NC(=O)c2nn(CC)cc2Br)sc(C)c1C | -12 | -10 | -3 | -18 | 84* | 3
CCOc1cc2nc3c4ccccc4n(C)c3nc2cc1OCC | -27 | -120 | -2 | -85 | -33 | 8
Cc1cccc(-n2ncc3c(N(CCO)CCO)ncnc32)c1 | -57 | -215 | -7 | -215 | 0 | -10
